Results published in PubChem BioAssay (NCI).
About 79,000 compounds went through this panel and 15% of them were active in at least one assay; those are over-represented in the sample as a whole. Calls of active or inactive are those of the source. Rule as the data show it: active = growth inhibition above about 70%; inactive = the rest.

How the values were obtained:
[1] = NCI Yeast Anticancer Drug Screen. Data for the rad52 strain (AID 147);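 also: 0% = growth of vehicle-treated control cultures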; details: S. cerevisiae rad52 mutant growth inhibition, active compounds read high
Summary of the method: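 Genetically altered yeast (DNA damage repair defect) treated with compound; inhibition calculated relative to vehicle.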

[2] = NCI Yeast Anticancer Drug Screen. Data for the wt1 strain (AID 149);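 also: 0% = growth of vehicle-treated wt1 cultures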; details: S. cerevisiae wt1 strain (SPY 50644) growth inhibition, active compounds read high
Summary of the method: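 Readout: yeast growth inhibition, normalised to vehicle controls, in the wt1 strain exposed to test compounds.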

[3] = NCI Yeast Anticancer Drug Screen. Data for the rad50EPP+ strain (AID 151);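 also: 0% = growth of vehicle-treated control cultures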; details: S. cerevisiae rad50 mutant strain, active compounds read high
Summary of the method: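 Strain rad50EPP+; compound exposure; % growth inhibition vs vehicle.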

[4] = NCI Yeast Anticancer Drug Screen. Data for the mgt1 strain (AID 153); details: S. cerevisiae mgt1 mutant growth inhibition, active compounds read high
Summary of the method: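 Read-out: yeast growth inhibition vs vehicle control. Strain mgt1, drawn from a panel altered in DNA damage repair or cell cycle control.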

[5] = NCI Yeast Anticancer Drug Screen. Data for the rad50 strain (AID 155);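 also: 0% = growth of vehicle-only cultures of the same strain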; details: S. cerevisiae rad50 strain growth inhibition, active compounds read high
Summary of the method: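 Compounds were tested on a yeast strain with an engineered DNA damage repair alteration; the reported value is growth inhibition normalised to vehicle treatment.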

[6] = NCI Yeast Anticancer Drug Screen. Data for the mec2-1 strain (AID 157); details: S. cerevisiae mec2-1 strain, active compounds read high
Summary of the method: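 Cells of the genetically defined mec2-1 yeast strain are incubated with test compound. Inhibition of growth is calculated against vehicle-treated controls.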

[7] = NCI Yeast Anticancer Drug Screen. Data for the rad14 strain (AID 159);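 also: 0% = growth of vehicle-treated control cultures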; details: S. cerevisiae rad14 strain growth inhibition, active compounds read high
Summary of the method: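 Compound-treated yeast with a defined DNA-repair lesion; growth inhibition normalised to vehicle-treated cultures.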

[8] = NCI Yeast Anticancer Drug Screen. Data for the sgs1 mgt1 strain (AID 161);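 also: 0% = growth of cultures given vehicle only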; details: S. cerevisiae sgs1 mgt1 strain, active compounds read high
Summary of the method: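 Mutant yeast exposed to compound; growth scored against vehicle-only wells.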

[9] = NCI Yeast Anticancer Drug Screen. Data for the CLN2oe strain (AID 163);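 also: 0% = growth of vehicle-only control cultures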; details: S. cerevisiae CLN2oe strain, active compounds read high
Summary of the method: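 Strain altered in cell-cycle control, incubated with compound; growth compared to solvent-treated controls.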

[10] = NCI Yeast Anticancer Drug Screen. Data for the cln2 rad14 strain (AID 165);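 also: 0% = growth equal to vehicle treated cultures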; details: S. cerevisiae cln2 rad14 strain, active compounds read high
Summary of the method: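 The screen exposed genetically defined yeast (cln2 rad14) to test compounds and scored growth inhibition relative to vehicle-treated controls.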

[11] = NCI Yeast Anticancer Drug Screen. Data for the bub3 strain (AID 167); details: S. cerevisiae bub3 mutant strain, active compounds read high
Summary of the method: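 Growth of a checkpoint-deficient yeast mutant is measured after compound exposure. Values represent inhibition relative to vehicle.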

[12] = NCI Yeast Anticancer Drug Screen. Data for the wt2 strain (AID 169);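 also: 0% = growth of vehicle-treated yeast cultures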; details: S. cerevisiae wt2 strain growth inhibition, active compounds read high
Summary of the method: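 Steps: yeast strain treated with compound; growth recorded; inhibition calculated relative to cultures given vehicle alone.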

[13] = NCI Yeast Anticancer Drug Screen. Data for the mlh1 strain (AID 171);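 also: 0% = growth of vehicle-treated control cultures of the same strain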; details: S. cerevisiae mlh1 strain growth inhibition, active compounds read high
Summary of the method: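 Yeast screen: mutant strain plus compound, growth scored against vehicle control wells.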

[14] = NCI Yeast Anticancer Drug Screen. Data for the sgs1 strain (AID 173);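 also: 0% = growth of vehicle-only control cultures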; details: S. cerevisiae sgs1 mutant, active compounds read high
Summary of the method: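 Inhibition of yeast growth served as the measure. The mutant strain was treated with each compound, and growth was normalised to cultures receiving vehicle alone.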

[15] = NCI Yeast Anticancer Drug Screen. Data for the mlh1 rad18 strain (AID 175); details: S. cerevisiae mlh1 rad18 strain growth inhibition, active compounds read high
Summary of the method: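 Compound-treated yeast growth, normalised to vehicle controls. Strain bears defined DNA repair mutations.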

[16] = NCI Yeast Anticancer Drug Screen. Data for the rad18 strain (AID 177); details: S. cerevisiae rad18 mutant growth inhibition, active compounds read high
Summary of the method: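 Inhibition values reflect reduced yeast growth compared with vehicle-treated controls, using a strain engineered with a DNA damage repair defect.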

[17] = at 5.0 µM (retest, dose inferred, filed as 0.5)
[18] = at 50.0 µM (retest, dose inferred, filed as 5.0)

Measured: growth inhibition

O=[N+]([O-])c1cc(S(=O)(=O)F)ccc1Cl
active: [1]; at 33.0 µM 94% | [1]; at 100.0 µM 98% | [2]; at 33.0 µM 93% | [2]; at 100.0 µM 99% | [3]; at 33.0 µM 82% | [3]; at 100.0 µM 99% | [4]; at 33.0 µM 93% | [4]; at 100.0 µM 99% | [5]; at 33.0 µM 94% | [5]; at 50.0 µM 92.5% | [5]; at 100.0 µM 100% | [6]; at 33.0 µM 95% | [6]; at 50.0 µM 94.5% | [6]; at 100.0 µM 100% | [7]; at 33.0 µM 94% | [7]; at 100.0 µM 99% | [8]; [18] 100% | [8]; at 50.0 µM 93.4% | [9]; at 33.0 µM 93% | [9]; at 100.0 µM 98% | [10]; [18] 100% | [10]; at 50.0 µM 92.4% | [11]; at 33.0 µM 90% | [11]; [18] 99% | [11]; at 50.0 µM 93.2% | [11]; at 100.0 µM 98% | [12]; at 33.0 µM 85% | [12]; at 100.0 µM 98% | [13]; at 33.0 µM 95% | [13]; at 100.0 µM 99% | [14]; at 33.0 µM 97% | [14]; at 100.0 µM 98% | [15]; at 50.0 µM 92.8% | [16]; at 33.0 µM 92% | [16]; at 100.0 µM 99%
inactive: [1]; at 1.2 µM 20% | [1]; at 3.7 µM 24% | [1]; at 11.0 µM 49% | [2]; at 1.2 µM 27% | [2]; at 3.7 µM 28% | [2]; at 11.0 µM 9% | [3]; at 1.2 µM 13% | [3]; at 3.7 µM 20% | [3]; at 11.0 µM 47% | [4]; at 1.2 µM 11% | [4]; at 3.7 µM 20% | [4]; at 11.0 µM 18% | [5]; at 1.2 µM 18% | [5]; at 3.7 µM 20% | [5]; [17] 51% | [5]; at 11.0 µM 38% | [5]; [18] 57% | [6]; at 1.2 µM 27% | [6]; at 3.7 µM 25% | [6]; [17] 50% | [6]; at 11.0 µM 35% | [6]; [18] 62% | [7]; at 1.2 µM 1% | [7]; at 3.7 µM -6% | [7]; at 11.0 µM 7% | [8]; [17] 11% | [9]; at 1.2 µM 26% | [9]; at 3.7 µM 20% | [9]; at 11.0 µM 39% | [10]; [17] 27% | [11]; at 1.2 µM -10% | [11]; at 3.7 µM -6% | [11]; [17] 39% | [11]; at 11.0 µM 1% | [12]; at 1.2 µM -11% | [12]; at 3.7 µM -4% | [12]; at 11.0 µM 17% | [13]; at 1.2 µM 15% | [13]; at 3.7 µM 19% | [13]; at 11.0 µM 29% | [14]; at 1.2 µM 6% | [14]; at 3.7 µM 13% | [14]; at 11.0 µM 50% | [15]; [17] 32% | [15]; [18] 54% | [16]; at 1.2 µM 4% | [16]; at 3.7 µM 15% | [16]; at 11.0 µM 30%

O=C(O)CCCOc1cc(Cl)c(Cl)cc1Cl
active: [1]; at 100.0 µM 75% | [2]; at 100.0 µM 71% | [3]; at 100.0 µM 70% | [4]; at 100.0 µM 80% | [5]; [18] 98% | [5]; at 50.0 µM 82% | [5]; at 100.0 µM 78% | [6]; [18] 98% | [6]; at 50.0 µM 74.8% | [6]; at 100.0 µM 90% | [7]; at 100.0 µM 81% | [8]; at 50.0 µM 77.2% | [10]; at 50.0 µM 75.5% | [11]; at 50.0 µM 83.4% | [11]; at 100.0 µM 78% | [12]; at 100.0 µM 80% | [13]; at 100.0 µM 80% | [14]; at 100.0 µM 76% | [15]; [18] 99% | [15]; at 50.0 µM 78.7%
inactive: [1]; at 1.2 µM -13% | [1]; at 3.7 µM -4% | [1]; at 11.0 µM 1% | [1]; at 33.0 µM 45% | [2]; at 1.2 µM -1% | [2]; at 3.7 µM -9% | [2]; at 11.0 µM 2% | [2]; at 33.0 µM 22% | [3]; at 1.2 µM -10% | [3]; at 3.7 µM -6% | [3]; at 11.0 µM 13% | [3]; at 33.0 µM 43% | [4]; at 1.2 µM -17% | [4]; at 3.7 µM -32% | [4]; at 11.0 µM -13% | [4]; at 33.0 µM 35% | [5]; at 1.2 µM -10% | [5]; at 3.7 µM -17% | [5]; [17] 40% | [5]; at 11.0 µM -5% | [5]; at 33.0 µM 42% | [6]; at 1.2 µM -24% | [6]; at 3.7 µM -13% | [6]; [17] 52% | [6]; at 11.0 µM 4% | [6]; at 33.0 µM 34% | [7]; at 1.2 µM -13% | [7]; at 3.7 µM -4% | [7]; at 11.0 µM -4% | [7]; at 33.0 µM 17% | [8]; [17] -17% | [8]; [18] 18% | [9]; at 1.2 µM 0% | [9]; at 3.7 µM -15% | [9]; at 11.0 µM -11% | [9]; at 33.0 µM 4% | [9]; at 100.0 µM 60% | [10]; [17] 10% | [10]; [18] 47% | [11]; at 1.2 µM -6% | [11]; at 3.7 µM -3% | [11]; [17] 28% | [11]; at 11.0 µM -2% | [11]; at 33.0 µM 43% | [11]; [18] 52% | [12]; at 1.2 µM -6% | [12]; at 3.7 µM -11% | [12]; at 11.0 µM -4% | [12]; at 33.0 µM 30% | [13]; at 1.2 µM -20% | [13]; at 3.7 µM -27% | [13]; at 11.0 µM 2% | [13]; at 33.0 µM 40% | [14]; at 1.2 µM -13% | [14]; at 3.7 µM -18% | [14]; at 11.0 µM 2% | [14]; at 33.0 µM 43% | [15]; [17] 42%
